T cruzi growth-1: T. cruzi intracellular proliferation inhibitors, primary screen, cell-based, beta-gal Tulahuen parasites, NIH3T3 host, luminescence; 5.9% of 77,000 active; T. cruzi beta-gal in NIH3T3, GalScreen luminescence, 90 h; inhibition, % at 8.34 µM;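 active = mean inhibition above about 93%, with at least 55% of replicates each passing it, limit read from the data, passing the limit was not always enough; inconclusive = only one of those two conditions holds; inactive = neither condition holds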
Pf Dd2 growth: P. falciparum Dd2 growth inhibitors, primary screen, SYBR Green fluorescence, single dose replicates. AID 1159554, 2015. 2.3% of 94,000 active. 72 h; stronger effect = lower value. activity change, % at 10 µM; in the data active = activity change below about -80%; inconclusive = no clear call, values can overlap the other calls
C diff HTS: C. difficile growth inhibitors, primary screen, HTS; 0.25% of 86,000 active; AID 1259249, 2017; growth activity, negative = inhibition, % at 16 µg/mL (by protocol); Clostridium difficile clinical isolate growth, OD600, 24 h; stronger effect = lower value;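 active = mean growth activity at or below -80% and every replicate also at or below -80%; inconclusive = mean at or below -80% but some replicate above -80%; inactive = mean growth activity above -80%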;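 also: 0% = DMSO wells and -100% = levofloxacin 16 µg/mL wells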
T cruzi growth-2: T. cruzi intracellular proliferation inhibitors, confirmation, cell-based, NIH3T3 host, beta-gal parasite, luminescence, cherry-pick; T. cruzi beta-gal in NIH3T3, GalScreen luminescence, 90 h; 72% of 5,600 active; shares compounds with T cruzi growth-1; inhibition, % at 8.35 µM;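 active = mean replicate inhibition above about 95% and at least 55% of replicates individually reaching it, limit read from the data; inconclusive = only one of the two criteria is met; inactive = neither criterion is met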
T cruzi growth-3: inhibitors of intracellular T. cruzi replication, confirmation, NIH3T3 host cells, beta-gal parasites, cherry-pick, set 2; inhibition, % at 2.09 µM; shares compounds with T cruzi growth-1; 21% of 5,600 active; T. cruzi beta-gal in NIH3T3, GalScreen luminescence, 90 h;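 active = mean inhibition above about 95%, with at least 55% of replicates also reaching it, limit read from the data; inconclusive = meets just one of the two conditions; inactive = meets neither condition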;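 also: plate controls were neutral control median for no effect and positive control median for full effect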
NIH3T3 tox: cytotoxicity in mouse NIH/3T3 fibroblasts, confirmation, cytotoxicity control for T. cruzi proliferation inhibitor project, cell-based, cherry-pick, single point | shares compounds with T cruzi growth-1 | NIH/3T3 viability, CellTiter-Glo ATP luminescence, 90 h | cytotoxicity (signal decrease), % at 8.35 µM | 14% of 5,600 active | AID 651742, 2012;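 active = mean signal decrease across replicates above about 35% based on untreated-well scatter, with enough replicates individually passing, limit read from the data; inconclusive = no rule stated though some were filed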;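 also: 0% = median of neutral control wells and 100% = median of positive control wells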
3T3 cytotox 2: NIH/3T3 fibroblast cytotoxicity, confirmation, cytotoxicity control, cell-based, cherry-pick, single point, set 2 | inhibition, % at 24.9 µM | 56% of 5,600 active | NIH/3T3 viability, CellTiter-Glo ATP luminescence, 90 h | shares compounds with T cruzi growth-1 | AID 651744, 2012;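 active = mean loss of cell viability signal at or above a set limit, and enough replicates individually reaching it; inconclusive = meets only the mean limit or only the replicate share; inactive = meets neither condition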;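 also: 0% = median of neutral control wells and 100% = median of positive control wells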
* marks the source's active call; other numbers are inactive results; ? = inconclusive; nt = no result given. A selection: hits, their analogues and other compounds. The true share with any hit is near 6.7%.

SMILES	T cruzi growth-1	Pf Dd2 growth	C diff HTS	T cruzi growth-2	T cruzi growth-3	NIH3T3 tox	3T3 cytotox 2
CCc1csc(N2[C@H](C#N)[C@@H](c3ccc(-c4cccc(F)c4)cc3)[C@@H]2CO)n1	98.3*	-15.9	5.3	111.1*	80.6	21.1	96.0*
C[C@@H]1CCCCO[C@@H](CN(C)S(=O)(=O)c2ccccc2)[C@H](C)CN([C@@H](C)CO)C(=O)c2cc(NC(=O)c3ccccc3)ccc2O1	-37.1	-37.9	nt	nt	nt	nt	nt
O=S(=O)(c1cccs1)N1CCCCN2[C@H](C1)[C@H](c1ccc(Br)cc1)[C@@H]2CO	108.7*	-16.8	12.2	100.1*	23.2	10.9	1.6
Cc1cccc(S(=O)(=O)N2C[C@@H]3N[C@H](C2)C3c2ccc(-c3cncnc3)cc2)c1 (stereo partly specified)	nt	-28.0	-3.2	nt	nt	nt	nt
COc1cccc(C#Cc2ccc3c(c2)[C@H]2[C@H](CCN2C(=O)c2ccccc2F)[C@H](CO)N3)c1	60.1	-28.3	-2.1	nt	nt	nt	nt
C[C@@H]1CN([C@H](C)CO)C(=O)Cc2cc(NC(=O)c3ccncc3)ccc2O[C@H]1CN(C)Cc1ccc(C(F)(F)F)cc1	105.8*	3.9	-11.5	103.8*	44.9	23.9	63.3*
CO[C@@H]1CN(C)C(=O)c2cc(NC(=O)c3nc4ccccc4s3)ccc2OC[C@H](C)N(Cc2ccncc2)C[C@H]1C	87.5	nt	-3.8	nt	nt	nt	nt
COCC(=O)N(C)C[C@H]1Oc2cc(C3=CCCCC3)ccc2S(=O)(=O)N([C@H](C)CO)C[C@@H]1C	-0.8	19.5	1.2	nt	nt	nt	nt
CN1CCCCN2[C@H](CO)[C@@H](c3ccc(C#Cc4ccccc4F)cc3)[C@@H]2C1	81.6	-33.6	-0.1	nt	nt	nt	nt
CO[C@@H]1CN(C)C(=O)c2ccc(NC(=O)c3nc4ccccc4s3)cc2OC[C@@H](C)N(Cc2cccnc2)C[C@@H]1C	102.4*	-62.6	-2.0	108.5*	?	-17.4	42.5*
C[C@H]1CCCCO[C@@H](CN(C)Cc2ccc(C(F)(F)F)cc2)[C@@H](C)CN([C@@H](C)CO)C(=O)c2cc(NC(=O)CCC(F)(F)F)ccc2O1	78.9	-44.6	-0.5	nt	nt	nt	nt
C[C@H]1CN([C@@H](C)CO)C(=O)CCCn2nncc2CO[C@@H]1CN(C)S(=O)(=O)c1ccccc1F	-9.9	8.7	2.8	nt	nt	nt	nt
O=C(C[C@H]1CC[C@H](NC(=O)C2CC2)[C@H](CO)O1)NCc1ccccc1Cl	nt	7.6	-0.5	nt	nt	nt	nt
CN(C)c1ccc2c(c1)[C@@H]1C[C@@H](CC(=O)NCc3ccccc3F)O[C@@H](CO)[C@@H]1O2	-1.8	-2.1	-1.6	nt	nt	nt	nt
C[C@@H]1CN([C@H](C)CO)C(=O)c2c(c3ccccc3n2C)-c2ccccc2CO[C@@H]1CN(C)C(=O)Nc1cccc(F)c1	29.8	-53.0	nt	nt	nt	nt	nt
O=S(=O)(c1cccs1)N1CCCCN2[C@H](CO)[C@H](c3ccc(C4=CCCCC4)cc3)[C@H]2C1	104.9*	-49.9	49.1	107.2*	56.2	30.4	104.4*
Cn1cnc(S(=O)(=O)N2CCCCN3[C@H](CO)[C@H](c4ccc(C#CC5CC5)cc4)[C@H]3C2)c1	14.2	15.6	nt	nt	nt	nt	nt
CCCC#Cc1ccc([C@H]2[C@H]3CN(S(=O)(=O)c4ccccc4C)CCCCN3[C@H]2CO)cc1	64.9	-8.4	18.3	nt	nt	nt	nt
COCC#Cc1ccc([C@@H]2[C@H]3CN(C(=O)CN(C)C)CCCCN3[C@H]2CO)cc1	109.1*	6.0	-2.0	?	13.3	-11.9	6.1
CCCC(=O)Nc1ccc2c(c1)OC[C@@H](C)N(C)C[C@@H](C)[C@H](OC)CN(C)C2=O	nt	-0.4	-3.0	nt	nt	nt	nt
C[C@H](CO)N1C[C@H](C)[C@@H](CN(C)S(C)(=O)=O)Oc2cc(C#CC3CCCC3)ccc2S1(=O)=O	123.3*	-10.7	nt	102.1*	35.5	20.3	65.9*
O=C(C[C@@H]1CC[C@H](NC(=O)C2CCOCC2)[C@H](CO)O1)Nc1ccccc1	nt	15.6	1.7	nt	nt	nt	nt
C[C@H]1CN([C@@H](C)CO)C(=O)c2cc(C3=CCCC3)cnc2O[C@@H]1CN(C)C(=O)Nc1ccc(C(F)(F)F)cc1	82.3	-54.2	-1.0	nt	nt	nt	nt
Cc1cccc(S(=O)(=O)N2C[C@H]3[C@@H](c4ccccc42)[C@H](CO)N3Cc2cccnc2)c1	85.2	-25.7	-17.8	nt	nt	nt	nt
C/C=C/c1ccc2c(c1)O[C@H](CN(C)CC1CC1)[C@H](C)CN([C@H](C)CO)S2(=O)=O	78.9	-20.4	3.1	nt	nt	nt	nt
SMILES	T cruzi growth-1	Pf Dd2 growth	C diff HTS	T cruzi growth-2	T cruzi growth-3	NIH3T3 tox	3T3 cytotox 2
CC(C)NC(=O)Nc1ccc2c(c1)C(=O)N([C@@H](C)CO)C[C@H](C)[C@H](CN(C)C(=O)NC1CCCCC1)O2	1.6	11.1	-0.3	nt	nt	nt	nt
CCc1csc(N2[C@@H](C#N)[C@@H](c3ccc(-c4cccc(F)c4)cc3)[C@@H]2CO)n1	99.7*	5.7	4.6	?	76.3	45.3*	81.6*
C[C@@H]1CN([C@@H](C)CO)C(=O)c2cc(C3=CCCC3)cnc2O[C@H]1CN(C)C(=O)Cc1ccncc1	1.7	-6.5	-0.1	nt	nt	nt	nt
CCc1cnc(N2[C@H](C#N)[C@H](c3ccc(-c4cccc(F)c4)cc3)[C@H]2CO)s1	105.4*	-40.5	11.7	104.6*	92.8	10.2	26.0*
CCC(=O)N1CC[C@@H]2[C@H](CO)Nc3ccc(-c4ccc(C(=O)N(C)C)cc4)cc3[C@@H]21	107.9*	-11.7	-6.5	101.0*	57.1	2.8	-2.3
Cc1ccc(S(=O)(=O)Nc2ccc3c(c2)C(=O)N([C@H](C)CO)C[C@H](C)[C@@H](CN(C)C(=O)Nc2cccc4ccccc24)OCCCC[C@H](C)O3)cc1	99.4*	-72.0	-0.7	110.3*	104.8*	-28.1	-9.0
C[C@@H]1CN([C@@H](C)CO)C(=O)c2cccc(NC(=O)Nc3ccc4c(c3)OCO4)c2O[C@@H]1CN(C)Cc1ccc(C(=O)O)cc1	-10.0	10.3	-3.6	nt	nt	nt	nt
C[C@H]1CCCCO[C@H](CN(C)C(=O)Nc2ccc3c(c2)OCO3)[C@@H](C)CN([C@@H](C)CO)C(=O)c2cc(NC(=O)Cc3ccccc3)ccc2O1	?	?	-1.2	90.1	60.2	-6.8	23.1
